Calls of active or inactive are those of the source. How the source made its calls: active means hit-call score of the fitted dose curve at least 0.9, where 1 is the maximum; inactive means score below 0.9.
Experiments:
[1] = read-out: Plasminogen activator inhibitor-1 (PAI1), SERPINE1 (gene 5054); test: BSK_MyoF_PAI1: BioMAP Diversity Plus: MyoF Assay for Plasminogen activator inhibitor-1 (PAI1) Biomarker Activity (AID 2284256); conditions: primary human lung fibroblasts
Method in brief: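 ELISA read-out of PAI-1 from primary human lung fibroblast cultures 24 h after dosing; gain-of-signal fit versus DMSO control.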

[2] = read-out: Interleukin-8 (IL8), CXCL8 (gene 3576); test: BSK_MyoF_IL8: BioMAP Diversity Plus: MyoF Assay for Interleukin-8 (IL8) Biomarker Activity (AID 2284261); conditions: primary human lung fibroblasts
Method in brief: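 ELISA read-out of IL-8 from primary human lung fibroblasts, 24 h post-dose; positive-direction curve fitting relative to DMSO vehicle baseline.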

Decorin, DCN (gene 1634) = test: BSK_MyoF_Decorin: BioMAP Diversity Plus: MyoF Assay for Decorin Biomarker Activity (AID 2284265); conditions: primary human lung fibroblasts
Method in brief: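 Human lung fibroblasts in the MyoF system were exposed to compound for 24 h, after which decorin was quantified by ELISA. Activity was fitted in the positive direction relative to DMSO negative control.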

[3] = BSK_MyoF_SRB: Viability Assessment in the BioMAP Diversity Plus: MyoF Assay (AID 2284267); conditions: primary human lung fibroblasts;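 further: total protein by SRB absorbance in parallel cultures as cytotoxicity measure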
Method in brief: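 Cytotoxicity read-out: after 10% TCA fixation, parallel human lung fibroblast cultures were stained with 0.1% SRB at 24 h post-dosing and read at 560 nm; DMSO served as baseline.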

[4] = read-out: Matrix Metallopeptidase 1 (MMP1), MMP1 (gene 4312); test: BSK_MyoF_MMP1: BioMAP Diversity Plus: MyoF Assay for Matrix Metallopeptidase 1 (MMP1) Biomarker Activity (AID 2284268); conditions: primary human lung fibroblasts
Method in brief: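 ELISA readout of MMP1 in primary human lung fibroblast cultures, 24 h post-dosing. Gain of signal versus DMSO vehicle control defines activity. Parallel SRB staining (0.1% after 10% TCA fixation, 560 nm) flags overt cytotoxicity.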

[5] = read-out: TIMP metallopeptidase inhibitor 1 (TIMP1), TIMP1 (gene 7076); test: BSK_MyoF_TIMP1: BioMAP Diversity Plus: MyoF Assay for TIMP metallopeptidase inhibitor 1 (TIMP1) Biomarker Activity (AID 2284269); conditions: primary human lung fibroblasts
Method in brief: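 Primary human lung fibroblasts, MyoF multiplex system; chemical exposure 24 h; TIMP-1 by ELISA; positive fitting direction vs DMSO control.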

[6] = read-out: Interferon-inducible T-cell alpha chemoattractant (ITAC), CXCL11 (gene 6373); test: BSK_hDFCGF_ITAC: BioMAP Diversity Plus: hDFCGF Assay for Interferon-inducible T-cell alpha chemoattractant (ITAC) Biomarker Activity (AID 2284251); conditions: primary human foreskin fibroblasts
Method in brief: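 Measured by ELISA, the chemokine level serves as the endpoint in human skin fibroblast primary cultures 24 h after compound addition. Increases relative to DMSO-treated wells define activity.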

[7] = read-out: Plasminogen activator inhibitor-1 (PAI1), SERPINE1 (gene 5054); test: BSK_KF3CT_PAI1: BioMAP Diversity Plus: KF3CT Assay for Plasminogen activator inhibitor-1 (PAI1) Biomarker Activity (AID 2284252); conditions: primary human keratinocytes with fibroblasts
Method in brief: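 PAI-1 levels quantified by ELISA after 24 h compound exposure of primary human skin keratinocytes co-cultured with fibroblasts. Activity is the gain relative to DMSO; cytotoxicity tracked in parallel cultures via SRB staining.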

[8] = read-out: Monocyte Chemoattractant Protein-1 (MCP1), CCL2 (gene 6347); test: BSK_IMphg_MCP1: BioMAP Diversity Plus: IMphg Assay for Monocyte Chemoattractant Protein-1 (MCP1) Biomarker Activity (AID 2284253); conditions: primary human endothelial cells with macrophages
Method in brief: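 ELISA readout of MCP-1 at 24 hours in IMphg co-cultures of venular endothelial cells and macrophages, normalised to DMSO; parallel cultures stained with sulforhodamine B for overt cytotoxicity.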

[9] = read-out: Interleukin-8 (IL8), CXCL8 (gene 3576); test: BSK_KF3CT_IL8: BioMAP Diversity Plus: KF3CT Assay for Interleukin-8 (IL8) Biomarker Activity (AID 2284254); conditions: primary human keratinocytes with fibroblasts
Method in brief: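 Human primary keratinocyte plus foreskin fibroblast co-culture dosed with test chemicals; IL-8 measured by ELISA 24 h after dosing. Activity fitted in the positive direction relative to DMSO negative control.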

[10] = read-out: Macrophage Inflammatory Protein-1 Alpha (MIP1a), CCL3 (gene 6348); test: BSK_IMphg_MIP1a: BioMAP Diversity Plus: IMphg Assay for Macrophage Inflammatory Protein-1 Alpha (MIP1a) Biomarker Activity (AID 2284255); conditions: primary human endothelial cells with macrophages
Method in brief: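 MIP-1a protein levels were quantified by ELISA after 24 h treatment of human endothelial cell–macrophage co-cultures, compared with DMSO. Parallel cultures were fixed with TCA and stained with 0.1% SRB to gauge overt cytotoxicity.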

CD69, CD69 (gene 969) = test: BSK_IMphg_CD69: BioMAP Diversity Plus: IMphg Assay for CD69 Biomarker Activity (AID 2284257); conditions: primary human endothelial cells with macrophages
Method in brief: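 Readout is ELISA for CD69 in primary human venular endothelial cell/macrophage co-culture, taken at 24 h post-dosing. SRB staining of parallel cultures gauged overt cytotoxicity; signal increase versus DMSO defined activity.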

[11] = read-out: Eotaxin 3, CCL26 (gene 10344); test: BSK_BF4T_Eotaxin3: BioMAP Diversity Plus: BF4T Assay for Eotaxin 3 Biomarker Activity (AID 2284258); conditions: primary human bronchial epithelial cells with fibroblasts
Method in brief: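 ELISA measurement of Eotaxin-3 after 24 h chemical exposure in a bronchial epithelial/dermal fibroblast co-culture, with DMSO as baseline. Parallel SRB staining (0.1% SRB after 10% TCA fixation, 560 nm) flagged overt cytotoxicity.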

[12] = read-out: Monocyte Chemoattractant Protein-1 (MCP1), CCL2 (gene 6347); test: BSK_BF4T_MCP1: BioMAP Diversity Plus: BF4T Assay for Monocyte Chemoattractant Protein-1 (MCP1) Biomarker Activity (AID 2284259); conditions: primary human bronchial epithelial cells with fibroblasts
Method in brief: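 MCP-1 ELISA readout taken 24 h after dosing in the BF4T system (bronchial epithelial cells plus dermal fibroblasts). Parallel SRB total-protein staining flagged cytotoxicity; DMSO served as baseline, positive fitting direction.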

[13] = read-out: Intercellular Adhesion Molecule 1 (ICAM1), ICAM1 (gene 3383); test: BSK_BF4T_ICAM1: BioMAP Diversity Plus: BF4T Assay for Intercellular Adhesion Molecule 1 (ICAM1) Biomarker Activity (AID 2284260); conditions: primary human bronchial epithelial cells with fibroblasts
Method in brief: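 ICAM-1 levels measured by ELISA after 24 h chemical treatment of bronchial epithelial cell/dermal fibroblast co-cultures, read against DMSO baseline. Overt cytotoxicity checked in parallel cultures by sulforhodamine B staining.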

CD90, THY1 (gene 7070) = test: BSK_BF4T_CD90: BioMAP Diversity Plus: BF4T Assay for CD90 Biomarker Activity (AID 2284262); conditions: primary human bronchial epithelial cells with fibroblasts
Method in brief: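 CD90 levels by ELISA after 24 h treatment of human bronchial epithelial cell/dermal fibroblast cultures, analysed versus DMSO. Overt cytotoxicity checked in parallel cultures by sulforhodamine B staining.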

[14] = read-out: Interleukin-8 (IL8), CXCL8 (gene 3576); test: BSK_BF4T_IL8: BioMAP Diversity Plus: BF4T Assay for Interleukin-8 (IL8) Biomarker Activity (AID 2284263); conditions: primary human bronchial epithelial cells with fibroblasts
Method in brief: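 Human bronchial epithelial cells with dermal fibroblasts co-culture; IL-8 measured by ELISA 24 hours after dosing, fitted vs DMSO. Cytotoxicity tracked in parallel cultures by SRB total-protein staining.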

[15] = read-out: Interleukin-1 alpha (IL1a), IL1A (gene 3552); test: BSK_BF4T_IL1a: BioMAP Diversity Plus: BF4T Assay for Interleukin-1 alpha (IL1a) Biomarker Activity (AID 2284264); conditions: primary human bronchial epithelial cells with fibroblasts
Method in brief: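 ELISA read-out of IL-1α from bronchial epithelial cell/dermal fibroblast co-cultures 24 h after compound addition. Increases scored against DMSO negative control. Cytotoxicity monitored by sulforhodamine B staining of parallel cultures.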

KRT18 (gene 3875) = test: BSK_BF4T_Keratin818: BioMAP Diversity Plus: BF4T Assay for Keratin 818 Biomarker Activity (AID 2284266); conditions: primary human bronchial epithelial cells with fibroblasts
Method in brief: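 Keratin 8/18 levels quantified by ELISA after 24 h chemical treatment of bronchial epithelial cell/dermal fibroblast co-cultures, fitted in positive direction relative to DMSO. Parallel SRB staining tracks overt cytotoxicity.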

[16] = read-out: Matrix Metallopeptidase 1 (MMP1), MMP1 (gene 4312); test: BSK_BF4T_MMP1: BioMAP Diversity Plus: BF4T Assay for Matrix Metallopeptidase 1 (MMP1) Biomarker Activity (AID 2284270); conditions: primary human bronchial epithelial cells with fibroblasts
Method in brief: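 MMP-1 quantified by ELISA in primary human bronchial epithelial/dermal fibroblast co-cultures, 24 hours post-dosing, with DMSO as baseline; parallel sulforhodamine B staining (560 nm) tracks overt cytotoxicity.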

Measured: AC50

CC(C)c1ccc(CO)cc1
inactive: [1] | [2] | Decorin, DCN (gene 1634) | [3] | [4] | [5]

ClC1=C(Cl)[C@]2(Cl)[C@H]3[C@H]([C@H]4C=C[C@H]3C4)[C@@]1(Cl)C2(Cl)Cl
inactive: [1] | Decorin, DCN (gene 1634) | [3] | [5]
active: [2] 2.92 µM | [4] 20 µM

O=[N+]([O-])c1ccc2c3c(cccc13)CC2
inactive: [1] | [2] | Decorin, DCN (gene 1634) | [3] | [5]
active: [4] 20 µM

CCOC(=O)/C=C(C)/C=C/C[C@@H](C)CCCC(C)C
inactive: [2]
active: [1] 32.3 µM | Decorin, DCN (gene 1634) 20 µM | [3] 30.1 µM | [4] 20 µM | [5] 29.8 µM

CC(=O)C(Cl)C(=O)N(C)C (stereo not drawn)
inactive: [1] | [2] | Decorin, DCN (gene 1634) | [3] | [4] | [5]

ClC(Cl)=C(Cl)C(Cl)=C(Cl)Cl
inactive: [1] | Decorin, DCN (gene 1634) | [3] | [4] | [5]
active: [2] 15.1 µM

Oc1ccc(-c2ccccc2)cc1
inactive: [1] | [2] | Decorin, DCN (gene 1634) | [3] | [4] | [5]

COP(=S)(OC)Oc1ccc(Sc2ccc(OP(=S)(OC)OC)cc2)cc1
inactive: [1] | Decorin, DCN (gene 1634) | [3] | [5]
active: [2] 20 µM | [4] 7.48 µM

O=C(O)C(F)(F)C(F)(F)C(F)(F)C(F)(F)C(F)(F)C(F)(F)F
inactive: all assays above

Source: PubChem BioAssay (EPA / NIEHS)
